Bioassay records as filed in PubChem.
IEC-6 tox: counter-screen for KLF5 inhibitors: cytotoxicity in IEC-6 cells | IEC-6 cytotoxicity, luminescence viability | inhibition, % at 5 µM | hit rate 0.78% among 290,000 | AID 1825;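 also: 0% = plate median of test compound wells and 100% = cytotoxic reference compound wells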
KLF5 inh: suppresses KLF5 promoter-driven expression; AID 1700; DLD-1 KLF5 promoter-luciferase reporter, luminescence; hit rate 0.23% among 290,000; inhibition, % at 5 µM;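 active = inhibition above a per-plate limit of that plate's mean compound inhibition plus 3 SD, cut at about 60% in these data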;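 also: 0% = DMSO wells and 100% = LY294002 at 200 µM; higher means less KLF5 promoter-driven luciferase light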
BaF3 parental: parental Ba/F3 viability inhibition as JAK2V617F counter-screen; CellTiter-Glo ATP luminescence; inhibition, % at 5.6 µM; hit rate 1.1% among 220,000;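 active = inhibition above a per-campaign cutoff, the mean inhibition of all tested compounds plus 3 SD, cut at about 27% in these data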;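 also: 0% = DMSO wells and 100% = JAK Inhibitor I control wells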
Ba/F3 V617F tox: lowers viability of Ba/F3 cells expressing EpoR and JAK2V617F; ATP luminescence; inhibition, % at 5.6 µM; hit rate 1.1% among 220,000;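 active = inhibition above the campaign mean plus 3 SD over all tested compounds, cut at about 24% in these data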;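 also: cytokine-independent growth of Ba/F3 cells driven by EpoR plus mutant JAK2; 0% = DMSO-treated cells and 100% = JAK inhibitor I control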
APP 5UTR inh: APP translation inhibition; SH-SY5Y APP 5'UTR-luciferase reporter, luminescence; inhibition, % at 2 µM; hit rate 0.82% among 190,000;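 active = inhibition above a set limit, derived from the sample mean plus 3 SD, cut at about 45% in these data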
IEC-6 tox confirm: IEC-6 cytotoxicity, confirmation assay | inhibition, % at 5 µM | shares compounds with IEC-6 tox | IEC-6 rat intestinal epithelial viability, luminescence | AID 1907 | hit rate 63% among 1,900;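 also: 0% = vehicle and 100% = reference cytotoxic drug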
Numbers without * were called inactive; nt = no result given. Rows were chosen to be rich in hits. Some 1.9% of all compounds tested hit in one or more screens of this group. Rule as the data show it, unless noted: active = inhibition above about 22%; inactive = the rest.

SMILES | IEC-6 tox | KLF5 inh | BaF3 parental | Ba/F3 V617F tox | APP 5UTR inh | IEC-6 tox confirm
O=C(Nn1cc(C(=O)Nc2ccccc2F)c2ccccc2c1=O)c1cnccn1 | 51.6* | 27.1 | 2.4 | 6.5 | 12.8 | 12.1
Cc1cc2nc(C3CCN(Cc4nnnn4Cc4ccccc4)CC3)[nH]c2cc1C | 71.8* | 22.9 | 68.3* | 72.3* | 39.8 | 52.1*
Cc1cccc(N2CCN(C(=O)c3c(-c4ccccc4)noc3C)CC2)c1C | 72.2* | 60.7 | nt | nt | nt | 45.2*
O=C(CSc1cccc[n+]1[O-])CSc1cccc[n+]1[O-] | 55.2* | -15.3 | 6.8 | 5.6 | 0.9 | 11.9
Cc1cccc(-c2ocnc2C(=O)N2CCN(C(=O)c3cccs3)CC2)c1 | 9.4 | -10.4 | nt | nt | nt | nt
CCn1ncc(C2=NOC(C(=O)NCc3ccc(OC)cc3)C2)c1C (stereo not given) | 22.5* | -2.7 | 0.8 | -2.4 | -5.1 | 10.1
COc1ccc(-c2ccnc(-c3ccncc3)n2)cc1 | 29.5* | 10.3 | 13.2 | 19.1 | nt | 18.4
O=C(CC1CC2CCC1C2)Nc1nc(-c2ccccn2)cs1 (stereo not given) | 28.7* | -34.3 | 7.2 | 4.0 | -37.2 | 6.4
COc1cc(C(=O)NNC(=O)C2CC=CCC2C(=O)O)cc(OC)c1OC (stereo not given) | 70.1* | 39.0 | 44.4* | 60.3* | 64.8* | -3.2
CCCCOc1ccc(Br)cc1/C(C)=N/NC1=NCCN1 | 83.3* | 32.1 | 75.3* | 80.4* | 96.0* | 65.5*
O=C(N/N=C/c1ccc(O)cc1)c1[nH]c2ccc(Br)cc2c1-c1ccccc1 | 82.9* | 56.3 | 71.0* | 75.3* | 94.3* | 65.4*
O=C(CNS(=O)(=O)c1c(Cl)cccc1Cl)OCc1csc(-c2ccccc2)n1 | -2.1 | -9.9 | 5.8 | 0.4 | -9.3 | nt
COc1ccc(-c2csc(-c3ccc(O)cc3)n2)cc1 | 49.5* | -58.0 | 46.5* | 63.9* | nt | 43.6*
CC(=O)N[C@@H]1[C@@H](O)[C@@H]2OC(c3ccccc3)OC[C@H]2O[C@@H]1N=[N+]=[N-] (stereo not given in full) | -1.4 | -6.6 | nt | nt | nt | nt
CCN1CCN(C(=O)c2ccc3c(=O)n(CCc4ccccc4)c(=O)[nH]c3c2)CC1 | 0.1 | -57.4 | nt | nt | nt | nt
COc1ccccc1C(=O)N1CCN(c2cccc(Cl)c2)CC1 | 77.4* | 60.0 | 82.6* | 80.1* | 94.8* | 54.6*
N#Cc1c(NC(=O)/C=C/c2ccco2)sc2c1CCCC2 | 92.7* | 49.3 | 89.7* | 90.9* | 92.6* | 78.4*
CC1(C)CC(NC(=O)C2CCC(=O)N(Cc3ccccc3F)C2)CC(C)(C)C1 (stereo not given) | -10.2 | -44.2 | nt | nt | nt | nt
Cc1ccc2[nH]c3c(c2c1)CCCC3NC(=O)CCl (stereo not given) | 56.5* | 42.8 | nt | nt | nt | 60.3*
CCn1c(=O)c(CCC(=O)N2CCN(c3ccccn3)CC2)c(C)c2c(C)nn(-c3ccccc3)c21 | 8.9 | 1.8 | nt | nt | nt | nt
c1ccc(CN2CCC(Nc3nc(-c4cccnc4)nc4ccccc34)CC2)cc1 | 23.9* | -30.8 | 8.6 | 2.7 | 4.7 | 19.4
CCC1CCCCN1CCCNC(=O)C1CCN(Cc2nc(-c3ccc(Cl)cc3)oc2C)CC1 (stereo not given) | 47.4* | -35.1 | nt | nt | nt | 69.6*
Cc1ccc(C2(C)NC(=O)N(CC(=O)NCc3ccccc3Cl)C2=O)cc1 (stereo not given) | -2.5 | -22.3 | nt | nt | nt | nt
COc1ccc(CCN2C(=S)N(C)C(=O)C2CC(=O)Nc2ccc(F)cc2)cc1 (stereo not given) | -4.4 | -25.7 | 2.3 | -5.8 | nt | nt
O=C(Nc1nc(-c2ccccn2)cs1)c1ccco1 | 26.5* | -31.4 | 9.4 | 0.9 | 31.7 | 28.2*
SMILES | IEC-6 tox | KLF5 inh | BaF3 parental | Ba/F3 V617F tox | APP 5UTR inh | IEC-6 tox confirm
O=C(CN(C(=O)CNC(=O)c1ccco1)c1cccc(F)c1)NC1CCCCC1 | 1.2 | -31.4 | nt | nt | nt | nt
NC(=O)c1ccc[n+](CC(=O)c2ccccc2)c1 | 22.0* | 25.6 | 26.9* | 60.2* | nt | -2.5
O=C1CN(C(=O)c2cccc(Br)c2)c2ccccc2N1 | 37.7* | 4.3 | nt | nt | nt | 10.5
Cc1ccc(CS(=O)(=O)c2ncc(Cl)c(C(=O)Nc3ccc(OC(F)F)cc3)n2)cc1 | 31.3* | 9.6 | nt | nt | nt | 14.6
CCC(Sc1nnc(-c2ccco2)n1C)C(=O)Nc1nnc(C)s1 (stereo not given) | -1.9 | -3.7 | nt | nt | nt | nt
CCOc1ccc(N(CC(=O)Nc2ccccc2OC)S(=O)(=O)c2ccccc2)cc1 | 78.0* | 58.7 | nt | nt | nt | 53.1*
COc1ccc(Cl)cc1NC(=O)CN(C)CC(=O)Nc1cc(OC)c(OC)c(OC)c1 | 40.1* | 54.1 | nt | nt | nt | 32.8*
CCOc1cc(/C=C2\CN(C)C/C(=C\c3ccc(O)c(OCC)c3)C2=O)ccc1O | 88.1* | 33.0 | nt | nt | nt | 37.6*
O=C(N/N=C/c1ccco1)c1ccccc1OCc1ccc(Br)cc1 | -1.5 | -32.1 | 5.6 | 1.1 | -21.8 | nt
COc1ccc(-c2ccnc(-c3ccc(O)cc3)n2)cc1 | 68.9* | 26.9 | 58.8* | 78.8* | 93.0* | 60.3*
COc1ccc(-c2nc(CCl)cs2)cc1 | -2.3 | -29.1 | 0.1 | -3.1 | -3.6 | nt
CC(=O)c1c2c3c(c(Br)ccc3n(C)c1=O)C(=O)c1ccccc1-2 | 43.5* | -18.6 | nt | nt | nt | -3.6
CCOC(=O)c1cnc2nc(C)[nH]n2c1=O | 0.5 | 3.2 | 8.1 | -2.9 | -18.3 | nt
O=C(Nc1ccc2c(c1)OCCO2)c1ccccc1F | -2.9 | -106.7 | 1.1 | 0.9 | -145.6 | nt
Cc1ccc2[nH]c3c(c2c1)CCCC3C(N)=O (stereo not given) | -4.5 | -36.9 | 3.6 | -1.4 | -15.9 | nt
CCOc1ccc(CCNC(=O)Cn2cccc2C(=O)c2ccccc2)cc1OCC | -0.6 | 8.4 | 1.8 | 0.9 | 18.9 | nt
Cc1ccc(NC(=O)Cn2c(=O)cnc3ccccc32)cc1S(=O)(=O)N(C)C | 25.4* | 5.1 | 3.5 | 4.6 | -3.1 | 3.1
Oc1ccc(-c2cnc(-c3ccc(O)cc3)nc2)cc1 | 41.3* | 10.0 | nt | nt | nt | 13.5
CC1CCCCN1CCCNC(=O)c1cc(Br)c(Br)[nH]1 (stereo not given) | 2.6 | -1.1 | 1.6 | -0.8 | -1.7 | nt
CCCCCCCN(C(=O)CCl)c1cccc(C)c1 | 6.4 | 12.8 | 10.1 | 6.6 | -5.1 | nt
COc1ccc(/C=C/C(=O)c2cc3c(cc2N)OCO3)cc1 | 8.8 | -42.9 | 4.9 | 2.1 | -145.2 | nt
O=C(OCc1ccccc1Cl)c1ccc(-n2cnnc2)cc1 | -0.5 | -2.0 | 1.3 | 1.1 | -11.4 | nt
COC(=O)c1ccccc1NC(=O)CSc1n[nH]c(-c2ccco2)n1 | 6.5 | 10.2 | nt | nt | nt | nt
O=C(c1cc2ccccc2oc1=O)N1CCN(S(=O)(=O)c2ccccc2)CC1 | -4.2 | -22.3 | nt | nt | nt | nt
CN(C(=O)Cn1nnc2ccccc2c1=O)C1CCCCC1 | 0.5 | -22.7 | nt | nt | nt | nt
SMILES | IEC-6 tox | KLF5 inh | BaF3 parental | Ba/F3 V617F tox | APP 5UTR inh | IEC-6 tox confirm
COc1ccc(NC(=O)C(NC(C)=O)C(=O)Nc2ccc(F)cc2)cc1 (stereo not given) | 1.8 | -19.0 | nt | nt | nt | nt
CCS(=O)(=O)c1ncc(Cl)c(C(=O)Nc2ccc(S(=O)(=O)N3CCCC(C)C3)cc2)n1 (stereo not given) | 101.4* | 55.3 | nt | nt | nt | 4.1
COc1cc(S(=O)(=O)NCc2ccncc2)ccc1Br | 8.6 | -10.8 | nt | nt | nt | nt
Oc1ccc2ccccc2c1CNc1ccccn1 | 0.5 | -19.6 | nt | nt | nt | nt
COc1cc(C(=O)N/N=C/c2coc3ccccc3c2=O)cc(OC)c1OC | 70.1* | -40.0 | nt | nt | nt | 2.2
O=C(CSc1ncnc2nc[nH]c12)c1ccc(Cl)cc1 | 41.1* | -14.2 | nt | nt | nt | 23.3*
O=C(Nc1cccc2ncccc12)c1ccc([N+](=O)[O-])o1 | 97.5* | -2.2 | nt | nt | nt | 24.0*
